From PubChem BioAssay AID1224864 (Chung Lab, Department of Pediatrics, Emory University, 2016) come the findings set out here.

Out of some 2,000 compounds screened, about 20 (1%) were called active. How the calls were made is not given here. Many of the other results were omitted from the sample, so actives are more common in it than they were. Residues, ends and D or L forms follow the SMILES beside them. *: point of attachment. Boc = CC(C)(C)OC(=O)*

Cystic fibrosis transmembrane conductance regulator (Homo sapiens), sequence (P13569 whole entry, looked up, stated change not applied): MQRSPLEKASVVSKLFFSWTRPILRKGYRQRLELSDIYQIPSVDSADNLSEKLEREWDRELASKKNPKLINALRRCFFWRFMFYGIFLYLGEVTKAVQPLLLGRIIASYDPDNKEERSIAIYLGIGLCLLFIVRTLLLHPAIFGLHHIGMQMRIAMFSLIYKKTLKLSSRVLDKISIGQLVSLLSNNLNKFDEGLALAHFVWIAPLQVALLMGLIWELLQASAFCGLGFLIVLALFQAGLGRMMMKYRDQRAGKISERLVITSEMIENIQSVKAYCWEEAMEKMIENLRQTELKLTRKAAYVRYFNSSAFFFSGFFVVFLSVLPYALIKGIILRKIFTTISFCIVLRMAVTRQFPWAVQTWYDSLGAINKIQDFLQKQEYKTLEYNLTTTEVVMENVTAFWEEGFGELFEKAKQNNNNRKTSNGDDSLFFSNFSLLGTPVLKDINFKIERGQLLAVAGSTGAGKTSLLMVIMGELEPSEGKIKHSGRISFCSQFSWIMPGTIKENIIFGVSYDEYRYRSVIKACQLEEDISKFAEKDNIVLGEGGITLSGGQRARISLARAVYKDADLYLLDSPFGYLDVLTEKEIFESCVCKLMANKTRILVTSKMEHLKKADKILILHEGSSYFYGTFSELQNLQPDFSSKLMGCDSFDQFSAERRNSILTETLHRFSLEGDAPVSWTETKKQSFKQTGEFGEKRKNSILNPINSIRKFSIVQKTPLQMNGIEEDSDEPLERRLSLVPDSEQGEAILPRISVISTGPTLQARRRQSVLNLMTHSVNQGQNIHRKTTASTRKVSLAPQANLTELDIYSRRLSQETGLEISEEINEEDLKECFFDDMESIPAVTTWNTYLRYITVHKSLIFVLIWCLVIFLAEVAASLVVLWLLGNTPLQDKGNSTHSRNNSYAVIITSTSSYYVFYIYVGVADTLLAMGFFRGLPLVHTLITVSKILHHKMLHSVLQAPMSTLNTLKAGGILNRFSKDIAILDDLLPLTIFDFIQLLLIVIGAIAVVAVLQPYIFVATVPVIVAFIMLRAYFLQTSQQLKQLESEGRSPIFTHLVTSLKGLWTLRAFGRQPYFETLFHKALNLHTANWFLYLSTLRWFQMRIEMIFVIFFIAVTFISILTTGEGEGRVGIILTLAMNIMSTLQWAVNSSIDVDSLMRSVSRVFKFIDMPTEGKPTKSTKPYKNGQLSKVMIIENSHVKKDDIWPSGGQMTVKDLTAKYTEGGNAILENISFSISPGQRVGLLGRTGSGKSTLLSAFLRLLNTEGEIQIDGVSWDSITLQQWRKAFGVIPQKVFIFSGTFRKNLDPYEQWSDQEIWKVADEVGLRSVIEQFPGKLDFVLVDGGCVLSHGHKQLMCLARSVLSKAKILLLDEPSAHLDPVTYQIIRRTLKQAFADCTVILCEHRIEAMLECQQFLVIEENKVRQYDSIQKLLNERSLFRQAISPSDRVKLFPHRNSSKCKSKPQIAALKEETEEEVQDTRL

The test concerns the target Cystic fibrosis transmembrane conductance regulator (Homo sapiens) (UniProt P13569). Kind of test: correctors of F508del-CFTR surface localization, primary screen, imaging, HeLa, high-content microscopy, immunofluorescence (AID 1224864).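 Further: HeLa cells stably expressing F508del-CFTR stained with 3G11 antibody against NBD1.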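 On plasma membrane CFTR intensity: mean immunofluorescence in a thin cell-margin band taken as plasma membrane.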 The conditions noted are these: PM immunofluorescence imaging, 24 h, at 10 µM, stronger effect = higher value, relative to vehicle wells set at 100; total CFTR intensity: measured here: total cellular F508del-CFTR signal.
As for `CS(=O)(=O)Oc1ccc2c(c1)O/C(=C\C=C\c1ccccc1)C2=O`, the plasma membrane CFTR intensity is 92% (inactive) and the total CFTR intensity was determined as 97%.

For the compound `Cc1ncoc1C(=O)N1CCCC(C(=O)c2ccc(-c3ccccc3)c(F)c2)C1` (stereo unspecified), the plasma membrane CFTR intensity was 82% (inactive) and the total CFTR intensity came to 75%.

For the compound `C/C(CCc1oc2ccc(Cl)cc2c1-c1ccc(C)o1)=N\O`, the plasma membrane CFTR intensity was 91% (inactive) and the total CFTR intensity amounted to 97%.

With `Cc1ncc(CN2CCC(CO)(CCc3ccccc3)CC2)s1`, the plasma membrane CFTR intensity is 75% (inactive) and the total CFTR intensity came out at 75%.

Regarding `CCOc1ccccc1OCCOc1ccc(F)cc1`, the plasma membrane CFTR intensity is 86% (inactive) and the total CFTR intensity worked out at 86%.

`CC(=O)N1CC23C=CC(CC2CC12CCCCCC2)O3` (stereo unspecified): the plasma membrane CFTR intensity is 73% (inactive) and the total CFTR intensity worked out at 77%.

As to `CCN1C(=O)C(CC(=O)Nc2ccc(F)cc2)N(Cc2ccc3c(c2)OCO3)C1=S` (stereo unspecified), the plasma membrane CFTR intensity was 81% (inactive) and the total CFTR intensity was 81%.

Take `CC(COc1ccccc1)N(CCCl)Cc1ccccc1` (stereo unspecified): the plasma membrane CFTR intensity is 78% (inactive) and the total CFTR intensity was 80%.

On to `CCN(CC)CCOC(=O)C(c1ccccc1)c1ccccc1`, for which the plasma membrane CFTR intensity was 86% (inactive) and the total CFTR intensity amounted to 84%.

For `COC(=O)CN1CC(=O)N(c2ccccc2)C1=S`, the plasma membrane CFTR intensity was 83% (inactive) and the total CFTR intensity was 81%.

Regarding `C[C@@H]1C[C@H](Nc2ccccc2)c2ccccc2N1C(=O)c1cccnc1`, the plasma membrane CFTR intensity is 97% (inactive) and the total CFTR intensity is 103%.

As to `COc1cccc(CC2CC(=O)N(c3ccc4c(C)cc(=O)oc4c3)C2=O)c1` (stereo unspecified), the plasma membrane CFTR intensity is 77% (inactive) and the total CFTR intensity stood at 83%.

For the compound `O=C(O)C(O)c1ccccc1` (stereo unspecified), the plasma membrane CFTR intensity is 89% (inactive) and the total CFTR intensity stood at 81%.

For `O=C1C(=O)c2ccccc2C(O)=C1c1ccccc1F`, the plasma membrane CFTR intensity was 70% (inactive) and the total CFTR intensity came out at 75%.

With `CC(=O)[C@@H]1[C@@H](C(=O)c2ccc(C)cc2)[C@]2(C(=O)Nc3ccccc32)[C@H]2C=Cc3cc(F)ccc3N12`, the plasma membrane CFTR intensity is 77% (inactive) and the total CFTR intensity was 114%.

On to `C#C[C@]1(O)CC[C@H]2[C@@H]3CCc4cc(OC5CCCC5)ccc4[C@H]3CC[C@@]21C`, for which the plasma membrane CFTR intensity was 41% (inactive) and the total CFTR intensity was determined as 30%.

On to `O=C(Oc1ccccc1)Oc1ccc2c(c1)oc(=O)c1ccccc12`, for which the plasma membrane CFTR intensity is 120% (active) and the total CFTR intensity was found to be 140%.

For `C[C@H]1O[C@H]1P(=O)(O)O`, the plasma membrane CFTR intensity was 103% (inactive) and the total CFTR intensity was found to be 108%.

Regarding `CN(C)c1ccc(CNCCC(Cc2ccccc2)c2ccco2)cc1` (stereo unspecified), the plasma membrane CFTR intensity was 50% (inactive) and the total CFTR intensity was determined as 41%.

As for `COc1ccc2c(c1OC)C(C1c3c(cc4c(c3OC)OCO4)CCN1C)OC2=O` (stereo unspecified), the plasma membrane CFTR intensity is 116% (inactive) and the total CFTR intensity worked out at 112%.

Regarding `CC(=O)[C@@]1(O)CC[C@H]2[C@@H]3CCC4=CC(=O)CC[C@]4(C)[C@H]3CC[C@@]21C`, the plasma membrane CFTR intensity is 88% (inactive) and the total CFTR intensity stood at 89%.

`O=C(O)[C@H](Cc1ccccc1)NC(=O)N1CCC(Cc2ccccc2)CC1`: the plasma membrane CFTR intensity was 89% (inactive) and the total CFTR intensity is 83%.

For `Fc1ccccc1CNCCC(Cc1ccccc1)c1ccc2c(c1)OCO2` (stereo unspecified), the plasma membrane CFTR intensity is 171% (inactive) and the total CFTR intensity came to 228%.

Regarding `CCN(CC)CCCNC(=O)C1c2ccccc2Oc2ccccc21`, the plasma membrane CFTR intensity was 84% (inactive) and the total CFTR intensity came to 85%.

In the case of `CC(C)(C)C(=O)NC(=S)NNC(=O)c1ccncc1`, the plasma membrane CFTR intensity was 94% (inactive) and the total CFTR intensity was determined as 90%.

Regarding `COc1ccc2[nH]c3c(c2c1)CCNC3C1CC=C(C)CC1` (stereo unspecified), the plasma membrane CFTR intensity was 99% (inactive) and the total CFTR intensity came out at 117%.

As to `Cc1cc(O)c2/c(=N/N)c(-c3csc(C)n3)coc2c1`, the plasma membrane CFTR intensity is 69% (inactive) and the total CFTR intensity was determined as 71%.

Turning to `Cc1ccc2c(c1)C(C)(C)[C@]1(C)NC(=O)CCN21`, the plasma membrane CFTR intensity is 94% (inactive) and the total CFTR intensity was determined as 97%.

With `Fc1ccc(NC(=S)Nc2ccccc2Cl)cc1`, the plasma membrane CFTR intensity is 92% (inactive) and the total CFTR intensity was determined as 93%.

Turning to `S=C(NCc1ccccc1)NCc1cccc(CNC(=S)NCc2ccccc2)c1`, the plasma membrane CFTR intensity was 79% (inactive) and the total CFTR intensity stood at 81%.

Consider `O=c1c2[nH]c3ccccc3c2ncn1CCC1=CCCCC1`, for which the plasma membrane CFTR intensity was 87% (inactive) and the total CFTR intensity is 88%.

In the case of `COc1ccc(NC(=O)N2CCCCC2c2cccnc2)cc1` (stereo unspecified), the plasma membrane CFTR intensity is 84% (inactive) and the total CFTR intensity came out at 84%.

Consider `Cc1cccc2c(C(=O)O)cc(-c3cccnc3)nc12`, for which the plasma membrane CFTR intensity is 94% (inactive) and the total CFTR intensity worked out at 93%.

For the compound `O[C@@H](CNC[C@H](O)c1ccccc1)c1ccccc1`, the plasma membrane CFTR intensity is 90% (inactive) and the total CFTR intensity is 84%.

On to `CC(C)(C)OC(=O)N1CCCC1C(=O)NC(Cc1ccccc1)C(=O)O` (stereo not drawn) (Boc-Pro-Phe-OH; configuration not given here), for which the plasma membrane CFTR intensity was 96% (inactive) and the total CFTR intensity is 102%.

As for `O=C(CCC1CCCN(C(=O)c2ccsc2)C1)NCc1ccc(F)c(F)c1` (stereo unspecified), the plasma membrane CFTR intensity is 81% (inactive) and the total CFTR intensity was 83%.

For the compound `CCc1cc(=O)oc2cc(OCC=C(C)C)ccc12`, the plasma membrane CFTR intensity was 95% (inactive) and the total CFTR intensity came to 98%.

Take `Cc1cccc(CN2CCN(C(c3ccccc3)c3ccc(Cl)cc3)CC2)c1` (stereo unspecified): the plasma membrane CFTR intensity was 92% (inactive) and the total CFTR intensity is 107%.

On to `CCOC(=O)C1=C(N)Oc2c(c(=O)[nH]c3ccccc23)C1c1ccccc1` (stereo unspecified), for which the plasma membrane CFTR intensity was 93% (inactive) and the total CFTR intensity was 96%.

Regarding `CC(C)=CCC/C(C)=C/CC/C(C)=N/O`, the plasma membrane CFTR intensity is 84% (inactive) and the total CFTR intensity is 87%.

`O=C1CCCCCN1Cc1ccccc1`: the plasma membrane CFTR intensity was 86% (inactive) and the total CFTR intensity amounted to 90%.

Take `O=C(N/N=C\c1cc([N+](=O)[O-])ccc1N1CCOCC1)c1ccccn1`: the plasma membrane CFTR intensity is 79% (inactive) and the total CFTR intensity turned out to be 75%.

As for `CCOC(=O)C(=O)Nc1ccc(Oc2ccccc2)cc1`, the plasma membrane CFTR intensity is 85% (inactive) and the total CFTR intensity amounted to 84%.

Turning to `NC12CC3CC(C1)CC(O)(C3)C2`, the plasma membrane CFTR intensity was 89% (inactive) and the total CFTR intensity is 91%.

`CC(C)Cc1nc(NCCN2CCOCC2)c(C#N)c2c1COC(C)(C)C2`: the plasma membrane CFTR intensity is 96% (inactive) and the total CFTR intensity turned out to be 92%.

Take `CC1(C)C(=O)OC(c2cccs2)C2(CCCCC2)C1=O` (stereo unspecified): the plasma membrane CFTR intensity is 102% (inactive) and the total CFTR intensity turned out to be 110%.

As for `CC(C)CN1CCN(Cc2cccn2-c2ccccn2)CC1CCO` (stereo unspecified), the plasma membrane CFTR intensity is 88% (inactive) and the total CFTR intensity came to 88%.

On to `CCOC(=O)/C=C1\NC(C)(C)Cc2cc(OC)c(OC)cc21`, for which the plasma membrane CFTR intensity is 86% (inactive) and the total CFTR intensity amounted to 89%.

Take `O=C(/C=C/c1ccco1)NCc1ccc2c(c1)OCO2`: the plasma membrane CFTR intensity was 79% (inactive) and the total CFTR intensity worked out at 77%.

Regarding `COc1ccccc1Oc1c(C)oc2c(CN3CCN(CCO)CC3)c(O)ccc2c1=O`, the plasma membrane CFTR intensity is 90% (inactive) and the total CFTR intensity amounted to 89%.

As to `C#C[C@]1(O)CC[C@H]2[C@@H]3CCc4cc(O)ccc4[C@H]3CC[C@@]21C`, the plasma membrane CFTR intensity is 113% (inactive) and the total CFTR intensity came out at 106%.

Regarding `COc1ccc(CNC(=O)c2cc3c(=O)n4ccccc4nc3n(Cc3cccnc3)c2=N)cc1`, the plasma membrane CFTR intensity is 556% (inactive) and the total CFTR intensity came to 561%.

On to `Cc1ccc(/C=N/Nc2nc(C(C)(C)C)cs2)o1`, for which the plasma membrane CFTR intensity is 135% (active) and the total CFTR intensity was determined as 153%.

With `CC(C)(C)c1csc(N/N=C/c2cccnc2)n1`, the plasma membrane CFTR intensity was 93% (inactive) and the total CFTR intensity came out at 92%.

In the case of `COC1CCCCC1Nc1ccc(C)c(C)c1` (stereo unspecified), the plasma membrane CFTR intensity is 80% (inactive) and the total CFTR intensity was 82%.

`Cc1ccc(-c2nn(-c3cccc(F)c3)cc2CN2CCN(c3ccccn3)CC2)o1`: the plasma membrane CFTR intensity was 69% (inactive) and the total CFTR intensity came out at 69%.

`CC(=O)c1c[nH]c2ccc(C)cc2c1=O`: the plasma membrane CFTR intensity is 83% (inactive) and the total CFTR intensity was 84%.

For `O=C(Oc1ccc2c3c(c(=O)oc2c1)CCCC3)c1ccco1`, the plasma membrane CFTR intensity is 89% (inactive) and the total CFTR intensity stood at 85%.
